Results from PubChem BioAssay AID588719 (Southern Research Specialized Biocontainment Screening …, 2011).
Hit rate of the full screen: of about 1,500 compounds, about 920 (61%) were called active. So high a share suggests a set chosen from earlier hits. Some of the results follow. Results with a measured potency or affinity are listed apart. Unmarked numbers belong to inactive results. No rule for the calls is given here.

test: Vero 76 cell cytotoxicity, dose response, cytotoxicity control for VEEV inhibitor project (AID 588719); conditions: Vero 76 cells viability, cytotoxicity counter-screen; series mostly up to 25 µM; viability: at the top concentration

SMILES	viability
Cc1cc(NC(=O)c2ccc3nccnc3c2)ccc1Br	90.1%
C[C@@H]1CCCCO[C@H](CN(C)C(=O)NC2CCCCC2)[C@@H](C)CN([C@H](C)CO)C(=O)c2cc(NC(=O)c3ccccc3)ccc2O1	93%
COc1cccc(CNC(=O)c2cc3oc4ccccc4c3n2C)c1OC	109%
CCC1(c2ccccc2)NC(=S)N(c2ccc(C)cc2)N1 (centres undefined)	84%
O=C(COC(=O)CCC(=O)c1ccc(F)cc1)NCc1ccccc1Cl	101%
O=C(Nc1ccc(C(=O)OC[C@@H]2CCCN3CCCC[C@H]23)cc1)c1cccc(Br)c1	90.9%
CCCCC(=O)NC(c1ccc(Cl)cc1Cl)c1ccc2cccnc2c1O (centres undefined)	40.8%
CCC(=O)OC1CCC2C3CCC4CC(=O)C=CC4(C)C3CCC12C (centres undefined)	85.2%
CNCCNC[C@H](Cc1cccc2ccccc12)NCCc1ccccc1	94.2%
Cc1cccc2sc(N(CCCN(C)C)C(=O)c3ccco3)nc12	81.4%
CCOC(=O)c1c(C)oc2ccc(OCc3cc(C(=O)OC)oc3C)cc12	87.8%
C=C(C)COc1ccc(-c2nc(N)ncc2-c2ccc(Br)cc2)c(O)c1	80%
C=CCC1(CCCCC)C(=O)NC(=S)NC1=O	77.4%
Oc1c(C(Nc2nc3ccccc3s2)c2ccco2)ccc2cccnc12 (centres undefined)	43.2%
O=CC1=C(c2ccccc2)Oc2ccccc2O1	82.1%
Cc1ccc(NC(=O)Nc2ccno2)cc1	91.5%
Cc1ccc(S(=O)(=O)c2ccsc2NC(=O)c2ccccc2)cc1	92.4%
Cc1cc(N/N=C/c2cccc([N+](=O)[O-])c2)nc(-n2nc(C)cc2C)n1	76.6%
CC(C)(C)OC(=O)[C@H](Cc1ccccc1)NC(=O)c1nc[nH]c1C(=O)NC1CCN(C(=O)OC(C)(C)C)CC1	75.8%
CC1(C)CC(=O)/C(=N/Nc2ccc(Cl)cc2)CO1	87.7%
CCCCOc1ccc(C(=O)Nc2ccc(N3CCN(C)CC3)cc2)cc1	89.9%
CN1CCN(c2ccc(NC(=O)c3cccc(OCc4ccccc4)c3)cc2)CC1	81%
CCCn1cnc2c(SCc3ccccc3Cl)nc(N)nc21	80.5%
O=C(NCCc1csc(-c2cccnc2)n1)c1ccccc1Br	94.9%
CCN(CC)CCCNC(=O)c1oc2ccc(S(=O)(=O)N3CC(C)CC(C)C3)cc2c1C (centres undefined)	95.3%

SMILES	viability
Cc1ccccc1-c1n[nH]c(=S)n1/N=C/c1c(C)nn(-c2ccccc2)c1C	87.3%
COc1ccccc1C1N(c2ccc(Cl)cc2)C(=O)C2CCCN21 (centres undefined)	82.5%
CNc1nc(Cl)nc2c1ncn2-c1ccccc1	81.9%
Cc1cc(=O)[nH]c(N/N=C/c2ccc(OC(=O)c3cccnc3)cc2)n1	89%
O=S1(=O)CCC(NC(=S)SCCOc2ccccc2)C1 (centres undefined)	74.7%
Nc1[nH]nc2nc(NCc3ccccc3)c3c(c12)CCN(Cc1ccccc1)C3	76.5%
CCc1ccc(N2C(=O)NC(=O)/C(=C\C=C\c3ccco3)C2=O)cc1	93.4%
Cc1ccc(N2C(=O)NC(=O)/C(=C\C=C\c3ccco3)C2=O)cc1	84.2%
Nc1nc(CN2CCN(c3ccccn3)CC2)nc(Nc2ccc(Cl)cc2)n1	73.1%
Cc1[nH]c(C)c(S(=O)(=O)N2CCN(c3cccc(C(F)(F)F)c3)CC2)c1C(=O)N1CCCCC1	70.3%
COc1ccccc1OCC(=O)Nc1nc2c(s1)CCCC2	75.5%
O=C(NCCCN1CCOCC1)c1ccc(/C=C2\Oc3ccccc3N(Cc3ccccc3F)C2=O)cc1	89.8%
O=C1Nc2cc(C(=O)NCCCN3CCOCC3)ccc2S/C1=C/c1cccc(Cl)c1	95%
COc1cc(NC(=S)N(C)C)c(OC)cc1Cl	103%
COC(=O)c1cc(Cl)c(NC(=O)c2ccc(C(C)(C)C)cc2)cc1OC	70.6%
CCc1ccc(-c2cc3c(=O)n(CC(=O)NCCCN4CCN(CC)CC4)nc(C)n3n2)cc1	83.6%
O=C(NC1CC1)C1=C[C@@H](C2CCCCC2)C[C@@H](OCc2ccc(CO)cc2)O1	84.6%
NC(=O)C1=C[C@H](C2CCCCC2)C[C@H](OCc2ccc(CO)cc2)O1	96%
Cc1cccc(NC(=O)C(C)Sc2nc3ccccc3c(=O)n2CCCN2CCOCC2)c1 (centres undefined)	77.5%
CC(=O)C1C2c3ccccc3OC1(C)N=c1s/c(=C/c3cn(C)nc3C)c(=O)n12 (centres undefined)	86.7%
O=C(NC1CCN(Cc2ccccc2)CC1)c1ccc(Oc2cc(Cl)cc(Cl)c2)o1	102%
O=C(c1ccc(-c2ccccc2)c(F)c1)C1CCCN(CCO)C1 (centres undefined)	82.1%
c1ccc(COC(CN2CCCCCC2)CN2CCCCCC2)cc1	70.4%
COc1cc2c(cc1OC)C13CCN4CC5=CCOC(CC(=O)O)C(C5CC41)C3N2 (centres undefined)	93%
Cc1c(-c2ccc(OCc3ccccc3)cc2)nc2ccccc2c1C(=O)O	107%

SMILES	viability
C[C@@H]1CN([C@H](C)CO)C(=O)CCCn2nncc2CO[C@@H]1CN(C)C(=O)Nc1ccc(N2CCCCC2)cc1	96.2%
CC(C)CN(C(=O)COC(=O)/C=C/c1ccc(Cl)c(Cl)c1)c1c(N)n(Cc2ccccc2)c(=O)[nH]c1=O	74.3%
COc1cccc(/C=C/c2n[nH]c(=O)c(C#N)c2C)c1	70.6%
O=C1C2C3C=CC(C4CC34)C2C(=O)N1CCCCN1CCN(c2ccc(F)cc2)CC1 (centres undefined)	72.1%
COc1ccc(-c2cc(-c3ccc(F)cc3)nc(N3CCN(C)CC3)n2)cc1	84.9%
Cc1ccc(NC(=O)c2ccc(CN3CCN(C)CC3)cc2)cc1Nc1nccc(-c2cccnc2)n1	72%
COCC(C)n1c(SCc2cc(=O)n3cc(C)ccc3n2)nc2ccccc2c1=O (centres undefined)	81.7%
Cc1ccc2oc(=O)c3cnn(CC(=O)Nc4ccccc4N4CCN(C)CC4)c3c2c1	82.2%
Cc1cccc(NC(=O)CSc2nc3ccccc3nc2N2CCCC2)c1	74.6%
CC(=O)c1cccc(NC(=O)/C=C/c2ccc([N+](=O)[O-])s2)c1	88%
COc1cc(NC(=O)c2ccc(-c3cccc([N+](=O)[O-])c3)o2)ccc1NC(=O)C(C)C	82.7%
O=C1c2cccc3cc([N+](=O)[O-])cc(c23)C(=O)N1c1ccccc1O	81.5%
COc1ccc(C(Nc2cccc([N+](=O)[O-])c2)P(=O)(OC(C)C)OC(C)C)cc1 (centres undefined)	93.5%
CCCNC(=O)N1CCN(c2nc(C(C)C)c3c(c2C#N)CC(C)(C)OC3)CC1	76%
Cc1ccccc1NC(=S)/C(=C(\[O-])c1ccc(C)c([N+](=O)[O-])c1)[n+]1ccccc1	97.6%
O=C(Nc1ccccc1)c1cccc(Cn2cc(C(F)(F)F)ccc2=O)c1	80.6%
Cc1cc(C(=O)NC2CCCc3c2cnn3-c2cccc(C)c2C)no1 (centres undefined)	64.3%
CCOC(=O)C1C(=O)C(=O)N(C2CCCCC2)C1C(=O)OCC (centres undefined)	99.2%
C/C(N)=C(/C#N)C(=O)COC(=O)c1cc(C)n(-c2ccc(F)cc2)c1C	76.3%
Cc1cccc(C)c1OCC(=O)N(Cc1cccs1)C1CCS(=O)(=O)C1 (centres undefined)	88%
CCCn1c(SCC(=O)N(C)C2CCS(=O)(=O)C2)nc2sc3c(c2c1=O)CCC3 (centres undefined)	73.6%
CN(C(=O)CCN1C(=O)/C(=C/c2ccccc2F)SC1=S)C1CCS(=O)(=O)C1 (centres undefined)	97.8%
O=C(Cn1c(=O)sc2ccccc21)Nc1nc2c(s1)CCCC2	97.1%
NC(=O)CC(NC(=O)Cc1ccc(Br)cc1)c1ccc(N2CCC(Cc3ccccc3)CC2)c([N+](=O)[O-])c1 (centres undefined)	75.1%
CCCCCCCCCC(=O)N[C@@H]1c2cc(OC)c(OC)cc2C[C@H]1OCc1ccccc1	81.8%

SMILES	viability
COc1ccccc1C(CNC(=O)CNC(=O)c1ccc(Cl)c(Cl)c1)N1CCCC1 (centres undefined)	89%
CN(C)CCCN(C(=O)c1cc(-c2cccs2)nc2ccccc12)c1nc2ccc(F)cc2s1	81%
COc1ccc(/C=N/NC(=O)c2cc[n+]([O-])cc2)cc1OC	94.5%
CCCn1nc(NC(=O)c2cccs2)c2cc3cccc(C)c3nc21	83%
C/C(=N\NC(=O)c1ccc(N/N=C(\C)c2ccc(O)cc2)cc1)c1ccc(O)cc1	86%
C/C(=N/OCO/N=C(/C)c1ccc(F)cc1)c1ccc(F)cc1	81.7%
Cc1ccc(S(=O)(=O)C2(C(=O)NCc3ccccc3Cl)CC2)cc1	86%
Cc1ccccc1NC(=NCCCN1CC1)Nc1ccccc1C	82.8%
Cc1ccccc1CN(C)C(C)C(=O)Nc1ccccc1F (centres undefined)	92.6%
O=C1C2CCCN2C(c2cccs2)N1c1ccc(Cl)cc1 (centres undefined)	86.3%
C[C@@H]1CN([C@H](C)CO)C(=O)CCCn2nncc2CO[C@H]1CN(C)C(=O)C1CC1	102%
CC(C)[N+]1=C2C=CC=CC=C2SC12C([N+](=O)[O-])=CC(=[N+]([O-])[O-])C=C2[N+](=O)[O-] (centres undefined)	84.7%
O=C(Nc1csc([N+](=O)[O-])c1)Nc1ccccc1Cl	82.5%
Cc1ccc(CS(=O)Cc2ccc(C(=O)N3CCN(c4cccc(C)c4C)CC3)o2)cc1 (centres undefined)	97.3%
CCC(=O)N1CCN(c2ccc(Cl)cc2NC(=O)c2cccc([N+](=O)[O-])c2)CC1	99.8%
COc1ccc(Cl)cc1C=CC=Nc1ccc(S(N)(=O)=O)cc1	73.1%
N#Cc1cccc(NC(=O)CSc2n[nH]c(=O)[nH]c2=O)c1	90.3%
Cc1ccc(CN2CCCC(C(=O)c3ccc4c(c3)OCO4)C2)cc1C (centres undefined)	87.6%
COc1ccc(N2CCCC2)c(NC(=O)c2ccc([N+](=O)[O-])o2)c1	97.5%
O=[N+]([O-])c1cccc(/C([O-])=C(/C(=S)Nc2cccc3ccccc23)[n+]2ccccc2)c1	103%
O=[N+]([O-])c1cccc(C([O-])=C(C(=S)Nc2cccc3ccccc23)[n+]2ccccc2)c1	93%
Cc1nc(N)[nH]c(=O)c1CCCNc1ccc([N+](=O)[O-])cc1	90.7%
C=CCNCCCCOc1ccc(OCc2ccccc2)cc1	92.5%
CCn1c(=O)c([N+](=O)[O-])c(NCc2ccc3c(c2)OCO3)c2ccccc21	86%
